Screening data as filed in PubChem.
D3 antag: blocks the human D3 dopamine receptor; D3R cells, DiscoveRx beta-arrestin luminescence, antagonist mode; hits give low values; P35462; max response, negative = inhibition, %; 2.5% of 360,000 active; in the data active = max response below about -50%; inconclusive = no clear call, values can overlap the other calls; note: % is set by controls: 0 for no effect and ±100 for the full control effect
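Cells plated overnight at 1500 cells/well, then exposed to library compounds with dopamine controls for 90 minutes at 37 degrees C. DiscoveRx reagent added for 30–60 minutes at room temperature; luminescence read, quantitative HTS format.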
D3 ag: agonists of human D3 dopamine receptor. D3R DiscoveRx beta-arrestin cells, luminescence, 90 min. 0.58% of 410,000 active. P35462. max activation, %. AID 652048; in the data active = max activation above about 30%; note: 0% is about no effect
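Cells at 1500/well, incubated overnight, then treated with pinned compounds (dopamine as control) for 90 min at 37 degrees C. DiscoveRx reagent added for 30 - 60 minutes at room temperature; luminescence read.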
D1 antag: antagonists of human D1 dopamine receptor | activity change, negative = inhibition, % at 10 µM | P21728 | HEK293 TREx D1 cells, calcium flux, dopamine EC80; hits give low values | AID 504652 | 3.2% of 360,000 active; in the data active = activity change below about -30%; note: % is set by controls: 0 for no effect and ±100 for the full control effect
Target sequence (P21728 whole entry, looked up): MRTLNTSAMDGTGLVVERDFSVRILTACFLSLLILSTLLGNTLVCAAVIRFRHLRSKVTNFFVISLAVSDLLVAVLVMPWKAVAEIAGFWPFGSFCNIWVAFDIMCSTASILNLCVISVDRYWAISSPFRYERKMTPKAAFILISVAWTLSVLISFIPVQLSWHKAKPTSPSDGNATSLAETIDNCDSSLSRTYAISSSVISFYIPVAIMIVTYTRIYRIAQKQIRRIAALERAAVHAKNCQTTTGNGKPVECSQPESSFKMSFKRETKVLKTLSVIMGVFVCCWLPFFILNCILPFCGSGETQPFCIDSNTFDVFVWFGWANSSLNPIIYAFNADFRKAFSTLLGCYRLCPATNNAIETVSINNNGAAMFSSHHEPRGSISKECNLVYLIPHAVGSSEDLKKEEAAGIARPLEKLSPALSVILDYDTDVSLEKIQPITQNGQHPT
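Tetracycline-induced HEK293 Trex D1 cells, force-coupled to calcium, dye-loaded; compounds added and read 180 s, then EC80 dopamine added and calcium flux tracked kinetically another 180 s.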
D1 PAM: potentiators of human D1 dopamine receptor; P21728; HEK293 TREx D1 cells, calcium flux, dopamine EC20 potentiation; potentiation, % at 10 µM; 0.036% of 360,000 active; in the data active = potentiation above about 30%; note: 0% is about no effect
D1 ag: activates the human D1 dopamine receptor; HEK293 T-REx D1 cells, calcium flux, agonist mode; activation, % at 2 µM; 1% of 360,000 active; AID 504660; in the data active = activation above about 30%; note: 0% is about no effect
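Tetracycline-induced HEK293 TREx D1 cells, force-coupled to calcium signalling, were dye-loaded with a no-wash calcium kit. Compound was pin-added after a 10 s baseline. Fluorescence was read kinetically at 1 cycle/s for 180 s, with calcium rises flagged as agonism.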
An asterisk follows results filed as active; ? = inconclusive; nt = no result given. Most compounds without a hit are left out; they make up all but 6% or so of the library.

SMILES | D3 antag | D3 ag | D1 antag | D1 PAM | D1 ag
O=C(CSc1nc2c([nH]c3ccccc32)c(=O)n1-c1cccc(C(F)(F)F)c1)N1CCc2ccccc21 | nt | 5 | 4 | 0 | 0
CC(=O)NC(CC(=O)O)c1ccc([N+](=O)[O-])cc1 (centres undefined) | -6 | -8 | 4 | -3 | 1
c1ccc(C(O[C@H]2CCCN(CCc3ccc4c(c3)OCO4)C2)c2ccccc2)cc1 | nt | -25 | nt | nt | nt
COc1ccccc1N(C(=O)c1ccncc1)c1nc(-c2ccc([N+](=O)[O-])cc2)cs1 | 8 | 2 | -38* | -2 | 4
CCC(C)(C)N1CC(=O)N(Cc2ccccc2)C(c2ccc(OC)cc2)C1=O (centres undefined) | -52* | 1 | 1 | 5 | 1
COC(=O)N1C(=O)[C@](c2ccc(OC)cc2)(C(C)C)N1C(=O)OC | 3 | 8 | 15 | -4 | 4
COc1ccc(S(=O)(=O)N2CCN(C(=O)c3ccc([N+](=O)[O-])o3)CC2)cc1 | 0 | 2 | -5 | -8 | -1
CCc1ccc(NC(=S)NC2CC3CCCC(C2)N3Cc2cccs2)cc1 (centres undefined) | -70* | -42 | -81* | -11 | 4
Cc1cc(C)c(NC(=O)Cn2c(=O)n(-c3cccc(C(F)(F)F)c3)c(=O)c3c(C)c(C)sc32)c(C)c1 | nt | -6 | 1 | 1 | 3
CCc1ccc(NC(=O)Cn2cnc3sc(C)c(S(=O)(=O)N4CCN(c5ccccc5OC)CC4)c3c2=O)cc1 | nt | 4 | -2 | -1 | 1
C#CC(=O)N(c1cccc(OC)c1)C(C(=O)NC1CCCC1)c1cccs1 (centres undefined) | -63* | -31 | -6 | -6 | 3
S=C(NCCN1CCOCC1)N/N=C/c1c2ccccc2cc2ccccc12 | -13 | 0 | -3 | 1 | 32*
COc1ccc(OC)c(CNC(=O)c2cc(=O)[nH]c3ccc(S(=O)(=O)N4CCCCC4C)cc23)c1 (centres undefined) | nt | 11 | 11 | 0 | -3
COc1ccc(-c2nnc(CSc3nc4ccccc4c(=O)n3CC(C)C)o2)cc1OC | -14 | 33* | -27 | -5 | 4
COc1ccccc1N1CCN(CC(O)COc2ccc(C)cc2C(C)(C)C)CC1 (centres undefined) | nt | -10 | 1 | -2 | 2
Cc1noc2ncnc(N3CCN(c4ccc(F)cc4)CC3)c12 | 19 | 1 | -5 | -2 | 10
Cn1cnc2c1c(=O)n(Cc1cccc(Br)c1)c(=O)n2C | -29 | 0 | 5 | -2 | 4
O=C(O)CCCCCNCc1ccncc1 | 11 | 5 | -41* | -10 | 1
CC(=O)N(C1=C(Cl)C(=O)c2ccccc2C1=O)C1CCCCC1 | -85* | -41 | -35* | -15 | 1
CCOC(=O)N1CCN(S(=O)(=O)c2ccc3[nH]c(=O)oc3c2)CC1 | -6 | 34* | -11 | 3 | 3
COCCCNC(=O)c1ccc2c3c(onc13)-c1ccccc1C2=O | ? | -29 | 18 | 0 | 3
COc1ccc(C)cc1NS(=O)(=O)c1c(C(=O)N2CCCCCC2)c(C)n(C)c1C | nt | -1 | 2 | -5 | 3
COc1cc(O)oc1C=Nc1ccc(Cl)cc1 | -21 | -3 | 15 | -9 | 2
O=C(COc1ccc([N+](=O)[O-])cc1)NC(=O)NC1CCS(=O)(=O)C1 (centres undefined) | 11 | 3 | -45* | -6 | 5
Cc1cc(C)cc(-n2c(C)cc(/C=N/NC(=O)CSc3ncccn3)c2C)c1 | -24 | -5 | 14 | 7 | 44*
SMILES | D3 antag | D3 ag | D1 antag | D1 PAM | D1 ag
N#C/C(=C\Nc1ccc2c(c1)OCCO2)c1nc(-c2ccccc2)cs1 | 16 | 2 | -42* | -8 | 0
CC1CCN(C(=O)COC(=O)c2ccc3ccccc3n2)CC1 | -11 | 8 | nt | nt | nt
COC(=O)c1sccc1NC(=O)c1cc(C)on1 | -53* | -10 | -14 | -3 | 2
Cc1ccc(-n2c(C)cc(/C=N/Nc3ccc([N+](=O)[O-])cn3)c2C)cc1 | -6 | -5 | -46* | -11 | 6
O=S(=O)(c1ccc(Cl)s1)N1CCN(Cc2ccccc2)CC1 | -59* | -10 | -7 | -2 | 3
Cc1ccc(C(=O)N/C(=C/c2ccc(Cl)cc2)C(=O)NCC2CCCO2)cc1 (centres undefined) | 6 | -4 | 4 | -6 | 3
Cn1nnnc1SCCCNCc1cccc(OCc2ccccc2Cl)c1 | nt | -14 | -19 | 1 | 108*
O=S(=O)(NCc1nc2cccnc2n1Cc1ccccc1)c1ccc2c(c1)CCCC2 | nt | -19 | -5 | -1 | 5
CC1(C(=O)NC2CCCCC2)Cc2ccccc2C(=O)N1Cc1ccc(Cl)cc1 (centres undefined) | nt | 4 | 0 | 0 | 5
CCOc1ccc(CCNC(=O)Cn2ccc3cc(S(=O)(=O)N4CCCCCC4)ccc32)cc1 | nt | -23 | 9 | -3 | 6
Clc1cc2nc[nH]c2cc1Cl | 10 | 37* | -3 | -3 | 3
CC(C)(C)C1CCC(=NNC(=O)C2COc3ccccc3O2)CC1 (centres undefined) | -14 | -6 | -12 | -2 | -1
CC(C)CSc1nnc(-c2ccccc2)c(-c2ccccc2)n1 | nt | -8 | 13 | 1 | 6
CCOC(=O)C1=C(N)Oc2c(oc(CO)cc2=O)C1c1c(F)cccc1Cl (centres undefined) | -4 | 2 | -64* | 2 | 0
COC(=O)c1ccc(CNCC(O)COc2ccc(-c3ccccc3)cc2)cc1 (centres undefined) | 3 | -14 | 13 | 7 | 11
COc1ccc(N2C(=O)CC(N3CCN(c4ccccc4OC)CC3)C2=O)cc1 (centres undefined) | 7 | -14 | 11 | -4 | 0
O=C(NCCCn1ccnc1)c1cn(-c2ccccc2)nc1-c1ccccc1 | -22 | -4 | -83* | -8 | 1
CCOc1cc(C(=O)Nc2ccc3nc(N4CCN(C)CC4)cc(C)c3c2)cc(OCC)c1OCC | nt | -23 | -34* | 0 | 0
COc1ccc(-n2ncc(C(=O)N3CCN(c4ncccn4)CC3)c2C2CCN(C(=O)OC(C)(C)C)CC2)cc1 | nt | 13 | 1 | 7 | 1
Cc1ccc(Cl)cc1NC(=O)NCCN1CCCCC1 | -67* | -13 | -8 | -3 | 11
COc1ccc(F)cc1C(=O)C1CCCN(Cc2cn(C)c3ccccc23)C1 (centres undefined) | -92* | -8 | -11 | -10 | 19
CN(C)c1ccc(NC(=O)C2(c3cccs3)CCOCC2)cc1 | nt | -6 | nt | 3 | 2
Cc1ccc(C(=O)c2cn[nH]c2-c2cc(Cl)ccc2O)cc1 | 5 | 0 | -19 | -4 | 58*
CC1CCN(S(=O)(=O)c2cc(C(=O)NCc3ccc(F)cc3)n(C)c2)CC1 | nt | 0 | -5 | 2 | 0
CC(C)CC1=NN2C(=N)/C(=C\c3coc4ccccc4c3=O)C(=O)N=C2S1 | 3 | 1 | 1 | -4 | 61*
